# Reference: PubChem BioAssay AID504832 (National Center for Advancing Translational Sciences (NCATS), 2011)
# About 18,000 (5.8%) of roughly 310,000 compounds were called active. Inconclusive results (about 22%) are left out. Calls follow the shape of the dose curve; as a rule, active = well fitted inhibition curve with a large enough effect; inconclusive = small, poorly fitted or top-dose-only effect, or another doubt; inactive = no such curve, though single readings can be large or run the other way. Shown is part of a subset that was picked to be rich in actives.
# Experiment: Primary qHTS for delayed death inhibitors of the malarial parasite plastid, 48 hour incubation
# Conditions: P. falciparum luciferase growth in erythrocytes; series mostly up to 28.7 µM; activity change, negative = inhibition: at the top concentration
# In short: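 Luciferase-expressing P. falciparum in infected erythrocytes (2% hematocrit, 0.1% parasitemia final) in RPMI 1640/0.5% Albumax were exposed to compound for 48 hours at 37 C, 5% CO2; growth read as luminescence.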
# % is scaled to controls: 0 for no effect and ±100 for the full control effect; potency is read from the fitted curve at half-maximal effect.
SMILES,"activity change, negative = inhibition",Potency
Cc1nc(Cl)cc(N/N=C/c2ccccc2)n1,30.2% (inactive),
CCCn1c(N)c(N(CCOC)C(=O)C2CCCC2)c(=O)[nH]c1=O,-0.556% (inactive),
CCC(C)NC(=O)CSC1=Nc2ccccc2C2=NC(CCC(=O)NCc3ccco3)C(=O)N12 (centres undefined),0.708% (inactive),
Cc1ccc(S(=O)(=O)N2CCN(C)CC2)cc1,0% (inactive),
COc1ccccc1-c1cnn2c(N3CCOCC3)cc(C)nc12,95.7% (inactive),
CC1CN(C(=O)CCC(=O)NCc2cccnc2)c2ccccc2O1 (centres undefined),8.83% (inactive),
COc1ccc(CN2CC(C(=O)NCCc3ccc(Cl)cc3)CC2=O)cc1 (centres undefined),12.1% (inactive),
CCc1cccc(C)c1NC(=O)COC(=O)CNC(=O)c1cccs1,2.83% (inactive),
Cc1ccc(SCC(=O)NNC(=O)c2ccc(S(C)(=O)=O)cc2)cc1,34.9% (inactive),
O=C1CC[C@H](O)CCN1[C@H](CSc1ccc(Br)cc1)Cc1ccccc1,-4.11% (inactive),
COc1ccc(C(=O)/C=C/c2ccc(OC3CSC3)cc2)cc1,-13% (inactive),
Cc1cccc(C(=O)NCC(=O)OCC(=O)N(C)CC(=O)Nc2ccccc2Cl)c1,-14.3% (inactive),
Cc1cc(C)c2c(=O)[nH]c(SCC(=O)Nc3ccc(Br)cc3)nc2n1,21.1% (inactive),
CC(C)CNC(=O)C(=O)NCC(c1ccc2c(c1)OCO2)N1CCOCC1 (centres undefined),24.3% (inactive),
CCCCCCCCCCCCN1C(=O)CSC1c1cccnc1 (centres undefined),,1.85 µM (active)
COc1ccc(OC)c(NC(=O)c2ccc3c(c2)CCN3S(C)(=O)=O)c1,-15.2% (inactive),
NNC(=O)c1ccc(Cl)cc1Cl,10.5% (inactive),
CCN(CC)S(=O)(=O)c1ccc(N2CC(C(=O)NCc3cccnc3)CC2=O)cc1 (centres undefined),-16.4% (inactive),
CCN1CCN(c2ccc(S(=O)(=O)N3CCCCC3)cc2NC(=O)Cc2c(Cl)cccc2Cl)CC1,-11.9% (inactive),
Cc1coc2c(O)cc3c(c12)OC1(N2CCCCC2)C(=O)NCCCC31 (centres undefined),,11.7 µM (active)
CCN(CC)CCn1c2c(c(SCC(=O)Nc3nc4ccccc4s3)nc1=O)CCCC2,-4.88% (inactive),
COc1ccc(CCNC(=O)c2nnc(CS(=O)(=O)c3ccccc3)o2)cc1OC,,2.33 µM (active)
CC(C)c1ccc(NC(=O)COC(=O)c2ccc(CN3CCCC3=O)cc2)cc1,1.29% (inactive),
CCn1c2ccccc2c2cc(NC(=O)COC(=O)c3ccccc3Br)ccc21,17% (inactive),
Cc1nn(Cc2ccccc2)c(C)c1C(=O)NCCN1C(=O)S/C(=C\c2ccc(F)cc2)C1=O,12.8% (inactive),

SMILES,"activity change, negative = inhibition",Potency
CCC1=NN2C(=N)/C(=C/c3cc(C)n(-c4ccccc4)c3C)C(=O)N=C2S1,-0.786% (inactive),
Cc1cc(Cl)c2oc(C(=O)N(C)C(C)c3ccccn3)c(C)c2c1 (centres undefined),8.93% (inactive),
O=C1c2cccc3cccc(c23)C(=O)N1CCCCCc1n[nH]c(=S)o1,-2.6% (inactive),
CC(O)COc1ccccc1 (centres undefined),-5.11% (inactive),
COc1ccccc1OCC(=O)Nc1ccccc1C(=O)NC1CC1,7.53% (inactive),
OC(COc1ccc(Br)cc1)CN1CCCC1 (centres undefined),-3.26% (inactive),
CCOc1ccc(-n2c(N)c(C(=O)NCC3CCCO3)sc2=S)cc1 (centres undefined),8.29% (inactive),
C=CC(COCc1ccccc1)N(Cc1ccccc1)S(=O)(=O)c1ccccc1Br (centres undefined),,9.28 µM (active)
COc1ccc(N2CCC(N3CCN(C)C(CCO)C3)CC2)cc1 (centres undefined),10.2% (inactive),
CC(C)(C)NC(=O)NC(=O)COC(=O)C1c2ccccc2Oc2ccccc21,2.8% (inactive),
COC(=O)c1ccc(COC(=O)c2cnc(Cl)c(Cl)c2)cc1,30.7% (inactive),
COc1ccc(C(C(=O)NC2CCCCC2)N(C(=O)CCl)c2ccccc2Cl)cc1 (centres undefined),0.344% (inactive),
O=C(c1cc(-c2ccco2)nc2ccccc12)N(Cc1nnc(-c2ccc(Cl)cc2)o1)C1CC1,,4.15 µM (active)
CCc1nc(NCCO)c(C#N)c2c1CCCC2,1.82% (inactive),
CC(=O)Nc1ccc(NC(=O)CSc2nnnn2-c2ccccc2F)cc1,7.75% (inactive),
CCc1cccc(NC(=S)N(CCN(C)C)C2CCN(C(C)C)CC2)c1,-29.2% [at 0.00184 µM] (inactive),
CCc1ccccc1OCC(=O)Nc1ccc2c(c1)OCCO2,101% (inactive),
O=C(CCN1C(=O)[C@@H]2Cc3ccccc3CN2C1=O)NCCc1ccccc1,0.996% (inactive),
COc1cc2ccccc2cc1C(=O)Nc1ccc(NC(=O)c2cccs2)cc1,,11.7 µM (active)
CCN(CC)S(=O)(=O)c1ccc2[nH]cc(C(=O)NCCc3ccccc3)c(=O)c2c1,,13.1 µM (active)
CCOc1ccc(CN2CCN(Cc3ccc4cc(F)ccc4n3)CC2CCO)cc1 (centres undefined),7.78% (inactive),
COc1ccc(C(C)NC(=S)NC2CCCCC2)cc1OC (centres undefined),,2.08 µM (active)
Cn1c(=O)oc2cc(S(=O)(=O)NCCC(=O)NCc3ccccc3Cl)ccc21,4.72% (inactive),
Cc1ccc(S(=O)(=O)N(C)C)cc1NC(=O)CN1c2cccc3cccc(c23)S1(=O)=O,,13.1 µM (active)
